Records with an inconclusive call do not appear. Active and inactive are the calls of the source. The calls were made as follows, unless noted: active = hit-call score of the fitted dose curve at least 0.9, where 1 is the maximum; inactive = score below 0.9.

Experiment [1] in a line: CCTE_Padilla_ZF_Score.Craniofacial: CCTE's 144 Hour Post-fertilization zebrafish Assay Score for Craniofacial Malformation, Padilla Lab (AID 2284405). The method in brief: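 Wild-type zebrafish embryos (with chorions), one per well in 10% Hanks', were dosed at 6–8 hpf in sealed plates and kept at 26C. They were rinsed at 5 dpf. At 6 dpf two blinded assessors scored craniofacial malformations by brightfield stereomicroscopy.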

A short description of experiment [2]: CCTE_Padilla_ZF_Score.Spine: CCTE's 144 Hour Post-fertilization zebrafish Assay Score for Spine Malformation, Padilla Lab (AID 2284407). The method in brief: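 Wild-type zebrafish embryos, one per well in Hanks' solution, dosed at 6–8 hpf in sealed plates at 26C, 14:10 h light:dark; rinsed at 5 dpf. Two blinded assessors scored spinal defects by stereomicroscopy at 6 dpf; fitted versus DMSO.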

The nature of experiment [3]: CCTE_Padilla_ZF_Score.Swim_bladder: CCTE's 144 Hour Post-fertilization zebrafish Assay Score for Swim Bladder Malformation, Padilla Lab (AID 2284408). The method in brief:
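Wild-type zebrafish embryos, one per well in 10% Hanks', dosed at 6–8 hpf, sealed, reared at 26C and rinsed at 5 dpf. Blinded assessors scored uninflated swim bladder by stereomicroscopy at 6 dpf, relative to DMSO.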

A short description of experiment [4]: CCTE_Padilla_ZF_Score.Position: CCTE's 144 Hour Post-fertilization zebrafish Assay Score for Position, Padilla Lab (AID 2284409). In outline: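 Wild-type zebrafish embryos (with chorions) exposed singly from 6–8 hpf in sealed wells of Hanks' solution at 26C, rinsed at 5 dpf. At 6 dpf, blinded assessors scored abnormal water-column position by brightfield stereomicroscopy, relative to DMSO.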

Experiment [5] is described as follows: CCTE_Padilla_ZF_Score.General: CCTE's 144 Hour Post-fertilization zebrafish Assay Score for General Malformation, Padilla Lab (AID 2284411). In outline:
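Wild-type zebrafish embryos were plated singly at 6-8 hpf in 10% Hanks' and exposed in sealed wells at 26C until rinsed on 5 dpf. At 6 dpf two blinded assessors scored mortality, hatching and malformations by stereomicroscopy; gain-of-signal versus DMSO.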

The nature of experiment [6]: CCTE_Padilla_ZF_Score.Any: CCTE's 144 Hour Post-fertilization zebrafish Assay Score for Any Mortality or Malformation, Padilla Lab (AID 2284416). The method in brief: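 Wild-type zebrafish embryos with chorions, one per well in 10% Hanks' from 6–8 hpf, dosed in sealed plates at 26 C, 14:10 h light:dark; rinsed at 5 dpf; blinded scoring at 6 dpf for death or malformation, versus DMSO.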

The test system of experiment [7] is TTR (gene 7276). The experiment can be described thus: CCTE_GLTED_hTTR_0.125uM: CCTE's human Transthyretin (hTTR) Inhibition Assay, with 0.125uM TTR, Great Lakes Toxicology and Ecology Division (GLTED) Lab (AID 2284431).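 Also: hits lower the fluorescence signal relative to DMSO baseline.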 In outline:
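Probe-displacement format: chemicals competing for the T4 site release ANSA from 0.125uM TTR during a 2 h incubation, measured by fluorescence at 380 excitation and 475 emission.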

Experiment [8] has as its system SRY-box transcription factor 17 (SOX17) Protein Expression, Deisenroth Lab, SOX17 (gene 64321). The experiment can be described thus: CCTE_Deisenroth_DEVTOX-GLR_Endo_SOX17: CCTE's DevTox GLR-Endo Assay Evaluation of SRY-box transcription factor 17 (SOX17) Protein Expression, Deisenroth Lab (AID 2284413). The method in brief: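 RUES2-GLR human pluripotent cells were differentiated toward endoderm for 48 h and received two compound doses 24 h apart (1 nM - 200 uM, 10 points). High-content imaging of fixed cells gave the percent SOX17+ cells per cell count, expressed as percent change versus 0.2% DMSO.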

Experiment [9] relates to Brachyury (BRA) Protein Expression, TBXT (gene 6862). The experiment can be described thus: CCTE_Deisenroth_DEVTOX-GLR_Endo_BRA: CCTE's DevTox GLR-Endo Assay Evaluation of Brachyury (BRA) Protein Expression, Deisenroth Lab (AID 2284417). In outline: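 Read-out: BRA+ cell count divided by total cell count by high-content imaging (5 fields per well), expressed relative to 0.2% DMSO solvent control. RUES2-GLR cells dosed twice over a 48 h differentiation; concentrations 1 nM - 200 uM.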

Experiment [10] is described as follows: CCTE_Deisenroth_DEVTOX-GLR_Endo_CellCount: Viability Assessment in CCTE's DevTox GLR-Endo Assay, Deisenroth Lab (AID 2284420). The method in brief: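 Viability in differentiating RUES2-GLR cultures is scored by fluorescent nuclear counts after 48 h and two 24-hourly chemical treatments, as percent change from the 0.2% DMSO control.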
Experiment [11] deals with SRY-box transcription factor 17 (SOX17) Protein Expression, Deisenroth Lab, SOX17 (gene 64321). The experiment can be described thus: CCTE_Deisenroth_DEVTOX-GLR_Pluri_SOX17: CCTE's DevTox GLR-Pluri Assay Evaluation of SRY-box transcription factor 17 (SOX17) Protein Expression, Deisenroth Lab (AID 2284427; active = hit-call score of the fitted dose curve at least 0.9, where 1 is the maximum). In outline: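 Seed cells 24 h; differentiate 48 h, dosing at 0 and 24 h (1 nM - 200 uM); fix, stain nuclei, image 5 fields per well; count SOX17+ cells over total cells and subtract 0.2% DMSO control.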

Experiment [12] concerns SRY-box transcription factor 2 (SOX2) Protein Expression, Deisenroth Lab, SOX2 (gene 6657). The experiment can be described thus: CCTE_Deisenroth_DEVTOX-GLR_Pluri_SOX2: CCTE's DevTox GLR-Pluri Assay Evaluation of SRY-box transcription factor 2 (SOX2) Protein Expression, Deisenroth Lab (AID 2284428). In outline: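 SOX2 expression frequency is scored in a human pluripotent reporter line, RUES2-GLR, exposed to chemicals twice over 48 h. Imaging-based SOX2+ cell percentage is normalized as change versus 0.2% DMSO.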

The subject of experiment [13] is Brachyury (BRA) Protein Expression, Deisenroth Lab, TBXT (gene 6862). The experiment can be described thus: CCTE_Deisenroth_DEVTOX-GLR_Pluri_BRA: CCTE's DevTox GLR-Pluri Assay Evaluation of Brachyury (BRA) Protein Expression, Deisenroth Lab (AID 2284429; active = hit-call score of the fitted dose curve at least 0.9, where 1 is the maximum). The method in brief:
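RUES2-GLR human pluripotent cells differentiated 48 hours with two chemical exposures 24 hours apart, 10-point series 1 nM–200 uM. Fixed, nuclear-stained, imaged; endpoint is percent BRA+ cells minus 0.2% DMSO control.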

Experiment [14] in a line: CCTE_Deisenroth_DEVTOX-GLR_Pluri_CellCount: Viability Assessment in CCTE's DevTox GLR-Pluri Assay Evaluation of Total Cell Counts, Deisenroth Lab (AID 2284430). The method in brief:
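RUES2-GLR human pluripotent cells, seeded 24 h, then differentiated 48 h with two chemical exposures 24 h apart; 10-point series 1 nM - 200 uM. Fixed, nuclear-stained, imaged (5 fields/well); nuclei count as % change vs 0.2% DMSO.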

`CC(O)C(F)(F)C(F)(F)F` (centres undefined): the result in experiment [1], in experiment [2], in experiment [3], in experiment [4], in experiment [5] and in [6] was inactive.
In the case of `CCC(C)(C)c1ccc(O)cc1`, the AC50 in experiment [7] is 14.4 µM (active).
Regarding `O=P1(N(CCCl)CCCl)NCCCO1` (centres undefined), the call in experiment [8], in experiment [9], in experiment [10], in [11], in experiment [12] and in [13] was inactive. The call in experiment [14] was inactive.
Regarding `O=S(=O)(c1ccc(O)cc1)c1ccc(O)cc1`, the concentration at half-maximal activity (AC50) in [7] was 19.9 µM (active).
As for `N#Cc1c(-c2ccc(Cl)cc2)[nH]c(C(F)(F)F)c1Br`, the molecule was classed as inactive in experiment [5].
With `OCC(F)(F)OC(F)(F)C(F)(F)OC(F)(F)CO`, the result in [1], in experiment [2], in experiment [3], in [4], in experiment [5] and in [6] was inactive.
Turning to `OCC(F)(F)OC(F)(F)C(F)(F)OC(F)(F)C(F)(F)OC(F)(F)CO`, the call in experiment [1], in [2], in experiment [3], in experiment [4], in experiment [5] and in experiment [6] was inactive.
On to `CCOP(=S)(OCC)SCS(=O)(=O)CC`, for which the AC50 in experiment [5] is 65.2 µM (active).
Consider `OCC(F)(F)OC(F)(F)C(F)(F)OC(F)(F)C(F)(F)OC(F)(F)F`, for which the AC50 in experiment [1] was 20.2 µM (active); in [3], 27.5 µM (active); in experiment [4], 34.4 µM (active); in [5], 16.2 µM (active); in [6], 27.5 µM (active). The call in experiment [2] was inactive.
As for `Cc1c([N+](=O)[O-])cc2c(c1[N+](=O)[O-])C(C)(C)CC2(C)C`, in [5], the concentration at half-maximal activity (AC50) is 2.8 µM (active).
With `O=S1(=O)OCC2C(CO1)C1(Cl)C(Cl)=C(Cl)C2(Cl)C1(Cl)Cl` (centres undefined), the AC50 in experiment [5] is 0.165 µM (active).
On to `CC(C)Nc1ccc(Nc2ccccc2)cc1`, for which the AC50 in experiment [5] was 2.6 µM (active).
Consider `CCCCc1ccc(O)cc1`, for which, in experiment [7], the concentration at half-maximal activity (AC50) was 6.48 µM (active).
Still for that read-out and setting: to `CCCCCCCc1ccc(O)cc1` belongs 0.736 µM (active).
As to `NC(=O)C(F)(F)C(F)(F)F`, the result in [1], in experiment [2], in experiment [3], in [4], in experiment [5] and in experiment [6] was inactive.
`O=P(OCC(Br)CBr)(OCC(Br)CBr)OCC(Br)CBr` (centres undefined): the half-maximal activity concentration (AC50) in experiment [5] is 2.01 µM (active).
Turning to `O=c1ssc(Cl)c1Cl`, the outcome in experiment [5] was inactive. In experiment [7], the AC50 is 0.578 µM (active).
As to `CO/N=C(/C(=O)OC)c1ccccc1COc1ccccc1C`, in [7], the AC50 is 3.22 µM (active).
As to `CC(C)(C)c1ccccc1OP(=O)(Oc1ccccc1)Oc1ccccc1`, in experiment [5], the AC50 was 8.75 µM (active).
Consider `c1ccc2c(c1)sc1ccccc12`, for which the outcome in experiment [5] was inactive.
Turning to `Nc1ccc([N+](=O)[O-])cc1Cl`, the molecule was classed as inactive in [5].
Take `CCCCC(CC)COP(=O)(Oc1ccccc1)Oc1ccccc1` (centres undefined): the AC50 in experiment [5] was 3.23 µM (active).
For the molecule `O=C(O)C(F)(F)OC(F)(F)C(F)(F)OC(F)(F)C(=O)O`, the outcome in experiment [1], in experiment [2], in experiment [3], in experiment [4], in experiment [5] and in [6] was inactive.
Turning to `O=S(=O)(F)C(F)(F)C(F)(F)C(F)(F)C(F)(F)C(F)(F)C(F)(F)C(F)(F)C(F)(F)F`, the call in experiment [1], in [2], in experiment [3], in [4], in experiment [5] and in experiment [6] was inactive.
With `O=C(O)C=CC(F)(C(F)(F)F)C(F)(F)F`, the molecule was called inactive in experiment [1], in [2], in experiment [3], in experiment [4], in experiment [5] and in experiment [6].
For `O=C(O)C(F)(F)OC(F)(F)C(F)(F)OC(F)(F)F`, the result in experiment [1], in [2], in [3], in [4], in experiment [5] and in [6] was inactive.
Regarding `O=C(O)C(F)(F)C(F)(F)C(=O)O`, the molecule was called inactive in [1], in experiment [2], in experiment [3], in [4], in experiment [5] and in [6].
Regarding `C=CC(=O)OCC(F)(F)C(F)F`, the molecule was called inactive in [1], in experiment [2], in experiment [3] and in [4]. Also, the AC50 in [5] is 7.91 µM (active); in [6] it was 9.85 µM (active).
Turning to `CCOP(=S)(OCC)SCSc1ccc(Cl)cc1`, the AC50 in experiment [5] was 8.15 µM (active).
Take `FC(F)(F)C(F)(C(F)(F)F)C(F)(F)C(F)(F)CC1CO1` (centres undefined): the molecule was called inactive in [1], in [2], in experiment [3], in experiment [4], in experiment [5] and in experiment [6].
As to `COC(=O)C(F)(F)C(F)(F)OC(F)(C(F)(F)F)C(F)(F)OC(F)=C(F)F` (centres undefined), the molecule was called inactive in experiment [1], in experiment [2], in experiment [3], in experiment [4], in experiment [5] and in [6].
As to `O=C(O)C(F)(OC(F)(F)C(F)(F)C(F)(F)F)C(F)(F)F` (centres undefined), the call in experiment [1], in [2], in experiment [3], in experiment [4], in experiment [5] and in [6] was inactive.

By AC50 is commonly meant the concentration at which the activity in the assay is half-maximal.

These data come from PubChem BioAssay (EPA / NIEHS).
